Data published in PubChem BioAssay AID588763 (NMMLSC, 2011).
Measured potencies and affinities stand elsewhere. Activity calls are given as the source filed them. How the calls were made is not given here.

Biological target: Beta-2 adrenergic receptor (Homo sapiens) (UniProt P07550)
Assay: ADRB2 activation measured by internalization – cell-based, FAP fluorogen, flow cytometry, cherry pick 1, dose response (AID 588763)
Conditions: AM2.2-beta2AR cells, 90 min; series mostly up to 33 µM; activation (receptor internalization): at the top concentration

Sequence of Beta-2 adrenergic receptor (Homo sapiens) (P07550 whole entry, looked up): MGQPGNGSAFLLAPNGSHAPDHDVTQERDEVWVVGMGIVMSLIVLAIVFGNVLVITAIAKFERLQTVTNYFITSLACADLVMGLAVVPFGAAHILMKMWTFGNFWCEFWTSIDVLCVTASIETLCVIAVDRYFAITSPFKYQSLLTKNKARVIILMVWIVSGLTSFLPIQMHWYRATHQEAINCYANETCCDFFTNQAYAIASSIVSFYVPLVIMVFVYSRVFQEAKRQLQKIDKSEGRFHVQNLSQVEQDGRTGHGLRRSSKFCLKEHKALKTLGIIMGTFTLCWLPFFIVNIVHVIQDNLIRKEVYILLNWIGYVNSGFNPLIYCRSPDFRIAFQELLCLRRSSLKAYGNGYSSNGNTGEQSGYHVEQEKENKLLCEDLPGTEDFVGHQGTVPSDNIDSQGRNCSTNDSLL

Activation (receptor internalization), inactive:
COc1ccc(C(CCNCc2ccc(OC(C)C)cc2)c2ccccc2OC)cc1 (stereo not drawn) 59.8%, CCOc1cc(/C=C2\CN(C)C/C(=C\c3ccc(O)c(OCC)c3)C2=O)ccc1O 72.9%, Cc1cc(S(=O)(=O)N2CCOCC2)ccc1OCC(=O)Nc1ccccc1F -7.22%, Cc1cc(S(=O)(=O)N2CCOCC2)ccc1OCC(=O)Nc1ccccc1C(F)(F)F 4.85%, CCN(CC)S(=O)(=O)c1cc(C(=O)Nc2cc(Cl)ccc2N2CCN(C)CC2)ccc1Cl 24.4%, COC(=O)c1ccc(CNC(=O)c2cc(COc3cncc(Cl)c3)on2)cc1 4.05%, CC(NCCc1ccc(O)cc1)C(O)c1ccc(O)cc1 (stereo not drawn) -3.89%, O=C1CN(S(=O)(=O)c2cccc(Cl)c2Cl)c2ccccc2N1 41.8%, CCN(CC)CCNc1ncnc2c1sc1nc(N3CCCC3)c3c(c12)CC(C)(C)OC3 69.5%, O=C(Cn1nnc(-c2ccccc2)n1)Nc1ccccc1N1CCOCC1 -11.5%, COc1ccc(-n2nc3c(N4CCC(C(=O)NCc5ccco5)CC4)nnc(C)c3c2C)cc1 11%, CCc1ccc(CN(C)C(=O)c2cc(COc3cncc(Cl)c3)on2)cc1 -3.26%, NC(=O)CC(NC(=O)c1ccccc1)c1ccc(N2CCN(c3ccccn3)CC2)c([N+](=O)[O-])c1 (stereo not drawn) 14.7%, O=C(Nc1ccc(NC(=O)c2ccccc2F)cc1)c1cccs1 -0.287%, O=C(Nc1ccc2oc(-c3ccccc3F)nc2c1)c1ccc2c(c1)OCCO2 22.6%, CCOc1cc(-c2nc3ccccn3c2NCC2CCCO2)ccc1O (stereo not drawn) -11.8%, CCOc1ccc(NC(=O)COc2ccc(S(=O)(=O)N3CCCC3)cc2)cc1 -10.2%, O=C(c1ccc(OC2CCN(Cc3ccccc3C(F)(F)F)CC2)cc1)N1CCCCC1 37.8%, CC(C)NCC(O)c1cc(O)cc(O)c1 (stereo not drawn) 23.2%, COc1cccc(CN2CCC(Oc3ccc(C(=O)N4CCCCC4)cc3)CC2)c1 2.46%, COc1ccccc1CCC(=O)Nc1cccc(S(=O)(=O)N2CCCCCC2)c1 6.06%, COc1ccc(C(=O)Nc2nc3cc4c(cc3s2)OCCO4)c(OC)c1 61.6%, COc1ccc(S(=O)(=O)N(C)CC(=O)N2CCN(c3ccccc3)CC2)cc1 -25.8%, CC(NCc1ccc(OCc2ccc(Cl)cc2)cc1)C(O)c1ccccc1 (stereo not drawn) 66.1%, Cc1ccccc1NC(=O)COc1ccc(S(=O)(=O)N2CCCC2)cc1C -0.639%, COc1ccccc1-c1cc(C(F)(F)F)nc(S(=O)(=O)CCCC(=O)N2CCOCC2)n1 38.6%, CSc1ccc(CCNC(=O)C2CCN(c3nnc(-n4cccc4)s3)CC2)cc1 88.6%, CC(=O)Nc1ccc(CN2CCC(Oc3ccc(C(=O)N4CCCC4)cc3)CC2)cc1 -1.14%, COc1cccc(-c2ccc(NC(=O)C3CCCN(Cc4ccccn4)C3)cc2)c1 (stereo not drawn) 11.9%, N=c1n(Cc2ccc(Cl)cc2)c2ccccc2n1CC(O)COc1ccccc1 (stereo not drawn) 88.3%

outcome, inactive:
COc1ccc(OC)c(S(=O)(=O)N(C)CC(=O)N2CCN(c3ccccc3F)CC2)c1, COCC(C)NC(=O)CCS(=O)(=O)c1nc(-c2ccc(OC)cc2)cc(C(F)(F)F)n1 (stereo not drawn), COc1ccccc1CNC(=O)CCn1c(=O)[nH]c2ccsc2c1=O
